Source: PubChem BioAssay
miR-122 sensor = miR-122 Renilla sensor signal increase in Huh7, primary screen, miR-122 inhibitor project, cell-based, single point, plate reader. Huh7 miR-122 Renilla luciferase sensor, 48 h; neutral wells = 0, positive control = 100. activation (reporter increase), % at 12.5 µM. actives 0.3% (n = 340,000);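 active = mean replicate activation score at least 90 and every replicate individually at or above 90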;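 also: higher luciferase means less miR-122 activity so hits act as miR-122 inhibitors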
HIV Env fusion = inhibitors of HIV-1 Env-driven cell-cell fusion, primary screen, HeLa-JRFL effector, CEM21 target cells, luciferase; inhibition, % at 12.3 µM; actives 1.1% (n = 360,000);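 active = mean replicate inhibition score of at least 50 and every replicate individually at or above 50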;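 also: 0% = plate neutral controls and 100% = maraviroc near 300 nM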
EWS-Fli block = EWS/Fli-driven NR0B1 reporter inhibitors, primary screen, A673 cells, NR0B1 luciferase, luminescence, MLPCN library; AID 651661, 2012; inhibition, % at 12.6 µM; actives 0.67% (n = 350,000); viability-normalised;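 active = mean inhibition of at least 50% after viability correction, with every replicate also passing that limit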;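 also: firefly luciferase signal divided by Alamar Blue viability fluorescence both relative to DMSO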
INS-1E GSIS act = GLuc luminescence reporter in INS-1E cells, primary screen for activators of glucose-dependent secretion of insulin. actives 0.61% (n = 370,000). INS-1E GLuc reporter insulin secretion, 2-3 h. activation, % at 16.6 µM;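 active = lowest replicate activation of at least 40%, so every replicate reaches that level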;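 also: 0% = median of neutral control wells and 100% = median of IBMX positive control wells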
Statin myotox sup = suppressors of statin myotoxicity in C2C12 myotubes, primary screen, cell-based, single point, plate reader; C2C12 myotubes + simvastatin, ATP luminescence, 48 h; scaled: DMSO 0, geranylgeraniol control 100; rescue of ATP level, % at 7.49 µM; actives 0.78% (n = 330,000); AID 602340, 2012;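 active = mean ATP rescue above about 67%, or every replicate alone reaching that limit, limit read from the data, passing the limit was not always enough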;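 also: myotubes were challenged with 10 µM simvastatin during compound exposure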
PAX8 inh HTS = inhibitors of PAX8-driven TPO luciferase reporter, primary screen, RMG-I cells, single concentration; SteadyGlo, 24 h; inhibition, % at 12.6 µM; actives 1.2% (n = 360,000); AID 652154, 2013;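 active = mean replicate inhibition at least 60% with every replicate also reaching 60%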;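 also: luciferase light reporting Pax8 driven TPO promoter activity; plate controls were median of neutral control wells for no effect and mitoxantrone controls for full effect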
Numbers without * were called inactive; i = inactive; ? = inconclusive; . = no result shown; [ ] = remark or other dose. An excerpt weighted towards active compounds, which were near 3.1% of everything screened.

SMILES	miR-122 sensor	HIV Env fusion	EWS-Fli block	INS-1E GSIS act	Statin myotox sup	PAX8 inh HTS
C=CCOC(=O)C1=C(C)NC(SCC(=O)Nc2ccc(C)c(Cl)c2)=C(C#N)C1c1ccco1 (configuration not stated)	4	55*	.	.	-22	30
CCSc1nc2cc(OC)c(OC)cc2c(=O)n1CC	-6	.	.	69*	-22	.
C[C@H](CO)N1C[C@H](C)[C@H](CN(C)Cc2ccccc2)OCCCC[C@H](C)Oc2ccc(NC(=O)Nc3ccc4c(c3)OCO4)cc2C1=O	4[16.7 µM]	58*[16.7 µM]	5	-28	-136	3
CCOc1ccc(OCC)c(S(=O)(=O)N2CCCCC2)c1	18	-11	.	.	-2	.
CC1CCCN(S(=O)(=O)c2ccc(NC(=O)CNC3CCCC3)cc2)C1 (configuration not stated)	5	7	4	12	12	4
CCc1c(Cc2ccccc2)ncn1CCc1ccccc1OC	.	7	35	.	.	78*
O=C(Cn1c(=O)n(CC2CCCO2)c(=O)c2ccccc21)c1ccc(Cl)c(Cl)c1 (configuration not stated)	6	58*	.	.	80*	.
COc1cccc(C(=O)Nc2ccc3c(c2)C(=O)N(C)C[C@H](OC)[C@H](C)CN(C(C)=O)[C@H](C)CO3)c1	.	13[16.7 µM]	6	10	8	14
CN(C)CC(=O)N1[C@@H](CO)[C@@H](c2ccccc2)C12CN(C(=O)C1CCCC1)C2	.	.	3	13	.	0
CCOC(=O)c1[nH]cnc1C(=O)NC(C)C	-2	.	.	41*	7	.
O=C(Nc1nc(-c2cccs2)cs1)c1ccc([N+](=O)[O-])o1	2	.	-4	.	53	67*
CCCNC(=O)c1ccccc1NC(=O)COc1ccc(OC)cc1	1	-27	.	57*	-28	.
CCCCc1nn(-c2cc(Cl)ccc2OC)c2c1C(=O)CC(C)(C)C2	-1	57*	4	-15	2	1
CCOc1ccc(C(=O)Nc2nc(C)cc(C)n2)cc1[N+](=O)[O-]	-3	1	.	-1	93*	-4
C[C@@H]1CCCCO[C@H](CN(C)Cc2ccc3c(c2)OCO3)[C@@H](C)CN([C@@H](C)CO)C(=O)c2cc(NS(=O)(=O)c3ccc(Cl)cc3)ccc2O1	-1[16.7 µM]	4[16.7 µM]	?	-25	.	114*
O=C(O/N=C1\CCS(=O)(=O)c2sccc21)c1ccc(F)cc1	-3	10	12	0	1	-7
COc1ccc(C2=CC(=O)C[C@H](c3ccc(OC)c(OC)c3)C2)cn1	.	15	-6	20	-8	-16
C[C@@H]1CN([C@H](C)CO)C(=O)c2cc(NC(=O)C3CC3)ccc2O[C@H]1CN(C)Cc1ccncc1	0[16.7 µM]	-8[16.7 µM]	7	12	-30	6
Cc1cccc(OCc2nc(-c3cccnc3)no2)c1	10	.	-38	3	-1	92*
C=CCn1c(SCC(=O)NNC(=O)Nc2ccc(C)cc2)nnc1-c1ccccc1	1	2	9	-6	-10	39
COc1nc(-c2ccccc2)c2cc(C)ccc2n1	-3	10	8	72*	-4	5
O=C(C[C@H]1C=C[C@H](NC(=O)Nc2cccc(F)c2)[C@H](CO)O1)NCC1CC1	.	-10[16.7 µM]	-3	8	2	-11
CCN1/C(=C\c2ccc3cc(C)ccc3[n+]2CC)Sc2cc(C)c(C)cc21	-7	23	57*	-39	-75	91*
OC1c2cc(Br)ccc2N=C2CCCN21 (configuration not stated)	-21	-7	15	-7	-3	36
O=[N+]([O-])c1cc(C(F)(F)F)cc([N+](=O)[O-])c1NCCNC(=S)Nc1ccc(Cl)c(Cl)c1	11	57*	7	0	.	29
SMILES	miR-122 sensor	HIV Env fusion	EWS-Fli block	INS-1E GSIS act	Statin myotox sup	PAX8 inh HTS
CO[C@H]1CN(C)C(=O)c2ccc(NS(=O)(=O)c3ccc(Cl)cc3)cc2OC[C@H](C)N(C)C[C@@H]1C	.	.	.	8	.	-14
COc1ccc(C(C)=O)cc1OCc1ccccc1	-30	16	-7	23	14	-9
C[C@@H]1CN([C@H](C)CO)C(=O)c2cc(C#Cc3ccccc3F)cnc2O[C@@H]1CN(C)C(=O)C1CCCCC1	0[16.7 µM]	15[16.7 µM]	-4	-9	9	2
CC[C@@H]1CC2=C(C(=O)OC(C)(C)O2)[C@H](c2ccc(F)cc2)O1	3	7	5	45*	5	-26
CN1C(=O)c2cc(NS(=O)(=O)c3ccccc3F)ccc2OC[C@@H]2O[C@H](CC(=O)NC3Cc4ccccc4C3)CC[C@@H]21	.	63*[16.7 µM]	0	-3	-26	23
C[C@H]1CCCCO[C@H](CN(C)Cc2ccc(Cl)c(Cl)c2)[C@@H](C)CN([C@@H](C)CO)C(=O)c2cc(NC(=O)Cc3ccccc3)ccc2O1	-10[16.7 µM]	13[16.7 µM]	18	-14	-26	?
C[C@H]1CCCCO[C@H](CN(C)C(=O)CCCN(C)C)[C@@H](C)CN([C@@H](C)CO)C(=O)c2cc(NC(=O)C3CCCCC3)ccc2O1	-2[16.7 µM]	18[16.7 µM]	-6	8	.	.
CC(=O)c1cccc(NC(=O)COC(=O)c2ccc(S(C)(=O)=O)c([N+](=O)[O-])c2)c1	.	11	10	48*	.	21
O=C(CCC(=O)c1cccs1)NCc1ccc(F)cc1	2	-110	.	.	-8	-10
COc1cc(C(=O)NCC(=O)N2CCN(S(=O)(=O)c3cc(C)ccc3C)CC2)cc(OC)c1OC	17	.	54*	-9	-19	3
O=C(C[C@H]1CC[C@@H](NS(=O)(=O)c2ccccc2)[C@H](CO)O1)N1CCN(c2ccccc2)CC1	.	.	-5	-4	.	-2
Cc1nn(Cc2cccc(C(=O)Nc3ccn(Cc4c(F)c(F)cc(F)c4F)n3)c2)c(C)c1[N+](=O)[O-]	-7	56*	.	-5	.	.
COCC(=O)N1[C@@H](CO)[C@@H](c2ccccc2)C12CN(C(=O)NC1CCCCC1)C2	.	.	7	-12	.	.
COc1ccc(S(=O)(=O)N(C)C[C@@H]2Oc3ccc(NC(=O)CCN4CCOCC4)cc3C(=O)N([C@@H](C)CO)C[C@H]2C)cc1	-2[16.7 µM]	.	1	18	-11	.
COc1ccc(NC(=O)N(C)C[C@@H]2Oc3c(NC(=O)c4ccc(-c5nccs5)cc4)cccc3C(=O)N([C@@H](C)CO)C[C@@H]2C)cc1	-2[16.7 µM]	-19[16.7 µM]	-11	0	.	.
Cc1ccc(C(=O)n2c(N)nc3ccccc32)cc1	-4	-2	75*	4	-44	65*
CCOC(=O)c1c(C)[nH]c(C(=O)COC(=O)C2CC(=O)N(Cc3ccccc3)C2)c1C (configuration not stated)	-3	i	.	.	92*	.
O=C(Nc1cccc(-c2cnc3ccccc3n2)c1)c1cccc(NC(=O)c2ccco2)c1	-28	-49	.	.	16	72*
O=[N+]([O-])c1ccc2nc(-c3ccc(Cl)cc3)[nH]c2c1	.	-103	-127	-7	.	-146
COc1ccc(Cl)cc1NS(=O)(=O)c1ccc(OC)c(OC)c1	36	-34	.	20	1	.
